High-throughput results: PubChem, National Center for Advancing Translational Sciences (NCATS)
BAZ2B block – inhibitors of human BAZ2B bromodomain. Q9UIF8. AlphaScreen BAZ2B-H3K14Ac peptide displacement. Potency, µM (doses to about 114 µM), for the others: at the top dose activity change, negative = inhibition, most hits filed as inhibitors. 4.4% of 360,000 active. AID 504333; further: on the % scale 0 is the no-effect control and ±100 the full control effect; nearly all actives have a fitted effect of over 60% in size
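Compounds, titrated to a top concentration of 110 uM, were incubated 30 min at room temperature with preformed BAZ2B/acetyl-K14 H3 peptide complex (50 nM each). Proximity signal was measured by AlphaScreen after 20 min with beads.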
PLK1 PBD inh – inhibitors of human PLK1 polo-box domain binding | P53350 | Plk1 PBD binding of FITC phosphopeptide, fluorescence polarization | Potency, µM, for the others: max response, negative = inhibition, usual class: inhibitors | 2.8% of 360,000 active | AID 720504; further: series mostly up to about 57 µM; on the % scale 0 is the no-effect control and ±100 the full control effect; nearly all actives have a fitted effect of over 65% in size
G9a block – blocks human histone lysine methyltransferase G9a. AID 504332. Potency, µM (series often up to 102 µM), for inactives: at the top dose activity, negative = inhibition, actives largely listed as inhibitors. 8.8% of 350,000 active. G9a H3K9 monomethylation, AlphaScreen, 2 h; further: on the % scale 0 is the no-effect control and ±100 the full control effect; nearly all actives have a fitted effect of over 75% in size
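Compounds were preincubated with 20 nM G9a for 15 min, after which biotinylated H3K9 peptide (500 nM) and SAM (20 uM) started a 2 h room-temperature reaction. Monomethylated product was quantified by antibody-based AlphaScreen chemiluminescence.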
ALOX12 inh – blocks human arachidonate 12S-lipoxygenase | P18054 | purified 12hLO, xylenol orange hydroperoxide absorbance | Potency, µM (doses to about 108 µM), for inactives: at the highest dose activity change, negative = inhibition, hits mostly inhibitors | 1.1% of 580,000 active | AID 1671190; further: on the % scale 0 is the no-effect control and ±100 the full control effect
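Purified human 12hLO at 150 nM in 25 mM Hepes, 0.01% Triton X-100, pH 7.0, preincubated 15 min at room temperature with compound. Reaction started with 40 uM arachidonic acid, 30 min at room temperature. Hydroperoxide measured by Fe-xylenol orange, 573/405 nm absorbance ratio.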
HP1b binding inh – blocks HP1-beta chromodomain binding to methylated histone tails. P83916. 0.56% of 390,000 active. Potency, µM (doses to about 114 µM), without a hit: top-dose activity change, negative = inhibition, usual class: inhibitors. AlphaScreen HP1-beta / biotin-H3K9me3 peptide binding. AID 540317; further: nearly all actives have a fitted effect of over 70% in size
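Compound inhibition of the preformed complex between 50 nM HP1-beta and 50 nM biotinylated H3K9me3 peptide was read by AlphaScreen. Buffer was PBS pH 7.4 with 0.01% Tween-20. Incubations ran 30 min at room temperature, with 10 ug/mL donor/acceptor beads.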
JMJD2A Tudor inh – blocks the human JMJD2A Tudor domain; O75164; AlphaScreen JMJD2A-Tudor / H3K4me3 peptide binding; Potency, µM (top dose mostly 114 µM), inactives show at the highest dose activity change, negative = inhibition, usual class: inhibitors; 4.4% of 390,000 active; AID 504339; further: on the % scale 0 is the no-effect control and ±100 the full control effect; nearly all actives have a fitted effect of over 50% in size
Target sequence (O75164 whole entry, looked up, the tested form may be a part): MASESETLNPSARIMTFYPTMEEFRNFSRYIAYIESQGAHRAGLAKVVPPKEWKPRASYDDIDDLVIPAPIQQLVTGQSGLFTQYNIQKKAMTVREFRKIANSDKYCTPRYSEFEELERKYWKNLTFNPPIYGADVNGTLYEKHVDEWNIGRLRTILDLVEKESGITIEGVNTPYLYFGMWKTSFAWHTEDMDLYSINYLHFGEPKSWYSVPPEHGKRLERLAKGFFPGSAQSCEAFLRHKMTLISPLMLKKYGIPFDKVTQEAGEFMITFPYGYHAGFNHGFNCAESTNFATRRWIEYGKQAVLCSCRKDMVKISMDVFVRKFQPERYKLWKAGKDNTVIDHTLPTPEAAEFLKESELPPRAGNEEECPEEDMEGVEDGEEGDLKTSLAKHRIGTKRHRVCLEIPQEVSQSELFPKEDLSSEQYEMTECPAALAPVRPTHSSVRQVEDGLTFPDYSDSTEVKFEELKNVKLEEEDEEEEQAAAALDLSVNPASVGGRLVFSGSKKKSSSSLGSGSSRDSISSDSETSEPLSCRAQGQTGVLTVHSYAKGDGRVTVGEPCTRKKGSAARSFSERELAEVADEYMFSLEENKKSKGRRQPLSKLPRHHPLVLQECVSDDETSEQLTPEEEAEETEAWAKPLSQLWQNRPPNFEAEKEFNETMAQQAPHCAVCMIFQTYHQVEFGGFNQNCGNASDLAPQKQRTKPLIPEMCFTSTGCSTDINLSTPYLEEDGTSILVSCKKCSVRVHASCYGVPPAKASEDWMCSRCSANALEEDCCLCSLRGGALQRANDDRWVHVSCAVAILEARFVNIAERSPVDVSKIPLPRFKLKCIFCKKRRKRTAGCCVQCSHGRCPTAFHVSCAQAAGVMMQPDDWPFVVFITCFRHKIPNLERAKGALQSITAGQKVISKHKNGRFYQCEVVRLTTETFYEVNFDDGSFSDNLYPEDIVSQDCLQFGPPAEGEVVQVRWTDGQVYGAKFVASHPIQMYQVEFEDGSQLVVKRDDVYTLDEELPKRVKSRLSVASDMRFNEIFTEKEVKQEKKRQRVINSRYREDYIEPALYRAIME
* hit, by the source's call; u = inconclusive; x = no result shown; ! = a repeat was not active; [ ] = remark or other dose. Compounds with a hit are over-represented: about 9% of the library has one in this group of screens. The call rests on the fitted dose curve; in most records, active means well fitted curve in the direction sought with a large enough effect; inconclusive means small, poorly fitted or top-dose-only effect, or another doubt; inactive means no such curve, though single readings can be large; an effect the other way counts as inactive or inconclusive. Potency means the concentration at half of the fitted maximal effect.

SMILES | BAZ2B block | PLK1 PBD inh | G9a block | ALOX12 inh | HP1b binding inh | JMJD2A Tudor inh
CN(C)CCCN(Cc1cc2cc3c(cc2[nH]c1=O)OCO3)C(=S)Nc1ccccc1 | -20% | 1% | -5% | 0% | 9% | -14%
Cc1cc(C)n(CC(=O)NNC(=O)CCNC(=O)c2ccccc2Cl)n1 | -4% | 2% | 13%[12.7 µM] | 4% | 11% | -1%
Cc1nc(SC2C=CS(=O)(=O)C2)n[nH]1 (configuration not stated) | u | -5% | 50µM* | u | 8% | 56µM*
Fc1ccccc1CSc1nc2ccccc2[nH]1 | -5% | u | 50µM* | 0% | -11% | -8%[11.4 µM]
Cc1ccc(NC(=S)Nc2cccc3ccccc23)cc1 | u | u | x | u | -7% | -27%
COC(=O)c1[nH]c2cccc(OC)c2c1NC(=O)CCN1CCN(c2ccccc2F)CC1 | -34% | x | -44%[12.7 µM] | 307% | x | x
CC1(C)C2CCC(C2)C1(C)NC(=O)CN1CCOCC1 (configuration not stated) | 50µM* | -9% | 10µM* | u | u | 32µM*
Cc1cc(NC(c2ccc(Cl)cc2)c2ccc3cccnc3c2O)no1 (configuration not stated) | 45µM* | -5% | 23%[59 µM] | u | 23% | u
COc1cc(/C=N/Nc2ccc(C(=O)O)cc2)cc(OC)c1OC | -4% | -1% | 50µM* | -22% | 45% | -7%
COc1ccc(S(=O)(=O)N(C)C[C@H]2Oc3ccc(NS(=O)(=O)c4ccccc4)cc3C(=O)N([C@H](C)CO)C[C@@H]2C)cc1 | x | -20% | x | -1% | 20% | -25%
CCOC(=O)NC(=O)COC(=O)CCCSc1nc2ccccc2s1 | 16% | -19% | 12% | 0% | 28% | -18%
Cc1ccc(NC(=O)CN(C)C2CCCCC2)cc1Cl | u | -12% | x | u | u | 10µM*
Cc1c(Cl)c(C(=O)NNC(=S)NCc2ccco2)nn1C | 14% | -22% | u | -14% | 23% | -26%
COc1ccc([C@H]2/C=C\CN(Cc3ccc(N(C)C)cc3)[C@@H](C)C(=O)N2Cc2ccc(F)cc2)cc1 | x | -14% | x | -2% | u | 18µM*
CCOP(=O)(OCC)C(NC(=O)c1ccc(OC)cc1)c1ccccc1 (configuration not stated) | 4% | 4% | -36% | 0% | 45% | -7%
C=CCNC(=S)NCc1ccccc1 | -1% | -2% | x | 1% | 33% | -5%
COc1cc(OC)cc(C(=O)Nc2ccc(S(=O)(=O)Nc3cnc4ccccc4n3)cc2)c1 | x | -9% | x | u | 11% | -9%
COc1ccc(CCNC(=O)C(C)SCC(=O)Nc2ccc(F)cc2)cc1 (configuration not stated) | x | 2% | x | -2% | 23% | -10%
C=C(Nc1ccc(OCC)cc1)Nc1ccc(OCC)cc1 | x | x | -12%[12.7 µM] | x | x | x
CN(C)Cc1cc(O)c(CN(C)C)cc1O | 22µM* | u | 1.4µM* | u | u | 0.79µM*
O=C(CSc1ccccc1)N1CCN(c2ccccn2)CC1 | -15% | u | -20% | 1% | -6% | u
COC(=O)c1ccc(/C=N/N2CCN(Cc3ccc(C)cc3C)CC2)cc1 | 40µM* | -14% | u | 4% | -29% | u
Cc1cc(NC(=O)Cc2ccccc2C)no1 | 7% | -5% | 35% | u | 24% | -9%
CCCCN1/C(=C/c2ccc3ccccc3[n+]2CC)Sc2ccccc21 | u | 10% | 32µM* | x | -7% | 32µM*
CO/N=C(\C(=O)N[C@@H]1C(=O)N2C(C(=O)O)=C(COC(C)=O)CS[C@@H]12)c1csc(N)n1 | x | x | -39%[12.7 µM] | x | x | x
SMILES | BAZ2B block | PLK1 PBD inh | G9a block | ALOX12 inh | HP1b binding inh | JMJD2A Tudor inh
CCc1ccc(CNC(=O)c2cc3cn(C4CCCC4)cc3s2)cc1 | x | x | x | 4.5µM* | x | x
O=C(Nc1sc2c(c1C(=O)O)CCCC2)C(=O)N1CCOCC1 | -31% | u | u | -6% | 20% | -28%
Cc1ccc(C(=O)N2CCCC(N3CCN(c4ccccc4C)CC3)C2)c(=O)[nH]1 (configuration not stated) | -6%[57.1 µM] | 4% | 10% | 6% | u | 50µM*
Cc1cccc(OCC2(CNCc3cnn(C)c3)C[C@@H](O)[C@@H](O)C2)n1 (some centres not stated) | x | x | x | 28µM* | x | x
CCCCNc1cc(N2CCN(C3CCCCC3)CC2)c2noc3c2c1C(=O)c1ccccc1-3 | 5µM* | x | u | 13% | -22% | u
Cc1cc(S(=O)(=O)c2ccc(O)c(C)c2)ccc1O | x | x | x | -65% | x | x
CC(Oc1ccc(Br)cc1)c1nc2c3ccccc3nc(=S)n2[nH]1 (configuration not stated) | -21% | u | 49%[59 µM] | 3.5µM* | 10% | -20%
CCCn1c(N2CCN(CC(=O)c3c(C)n(C)c4ccccc34)CC2)nc2c1c(=O)[nH]c(=O)n2C | 1% | -14% | -37% | 0% | 7% | -14%
Cc1occc1C(=O)NCc1cccc(CNC(=O)c2ccoc2C)c1 | 50µM* | u | 22µM* | x | u | 56µM*
O=C(Nc1cccc(F)c1)c1cnc2ccccc2n1 | x | x | x | -6% | x | x
O=C(Nc1ccc(C(=O)Nc2ccc(C(=O)Nc3ccc(S(=O)(=O)O)c4cc(S(=O)(=O)O)cc(S(=O)(=O)O)c34)cc2)cc1)Nc1ccc(C(=O)Nc2ccc(C(=O)Nc3ccc(S(=O)(=O)O)c4cc(S(=O)(=O)O)cc(S(=O)(=O)O)c34)cc2)cc1 | x | x | 1.3µM* | -1% | x | x
Brc1ccccc1-c1nnc(CSc2nncn2-c2ccccc2)o1 | 9% | 27µM* | -24% | 0% | -11% | u
COC(=O)c1cccc(NC(=S)NCc2ccco2)c1 | u | u | x | -23% | -32% | u
CC(C)C[C@@H](CNCC(=O)[C@H](CC(C)C)NC(=O)c1[nH]cnc1C(=O)N[C@@H](C)CN)NC(=O)c1nc[nH]c1C(=O)N[C@@H](CC(C)C)C(=O)O | x | 27µM* | x | 28% | 41% | 56µM*
Oc1ccc(/C=N/N(c2ccccc2)c2ccccc2)cc1O | -18% | u | -148% | 123% | u | 56µM*
O=C(Nc1nnc(S(=O)(=O)N2CCCC2)s1)c1ccccc1Br | 7.1µM*! | -2% | u | -4% | 52% | u
Cc1ccc(-n2nc(C)c(/C=N/n3c(C)n[nH]c3=S)c2Cl)cc1 | 7% | -8% | 3.2µM* | -13% | 30% | -20%
Cc1[nH][nH]c(=O)c1N=Nc1ccc(F)cc1 | u | 1% | u | u | -6% | -29%
CCOc1ccc(CCNC(=O)COC(=O)/C=C/c2ccc(C)o2)cc1OCC | -38% | 0% | u | u | 22% | -26%
Nc1nc(-c2ccccc2)c(-c2ccc([N+](=O)[O-])cc2)s1 | -18% | 3% | -40% | u | 16% | -15%
S=c1nc[nH]c2nc[nH]c12 | 35µM* | -1% | u | u | -7% | 4µM*
